Rows were chosen to be rich in hits. Some 27% of all compounds tested hit in one or more screens of this group.
CYP2C9 act: human CYP2C9 activators, primary screen, biochemical, luminescence; Cytochrome P450 2C9 (Homo sapiens), P11712; recombinant CYP2C9, luciferin-H conversion; hits give high values; factor 1 = untreated enzyme, 0 = blocked; activation factor at 5 µM; hit rate 1.4% among 96,000;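 active means activation factor of 2 or more for CYP2C9 at a 5 µM dose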;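 further: 0 = sulfaphenazole-blocked wells and 1 = vehicle-only wells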
Cav32 inh: Cav3.2 calcium influx blockers – cell-based, Fluo-4 calcium fluorescence, FDSS, MLSMR library, primary screen; Cav3.2-expressing cells; hits give low values; AID 449739, 2010; hit rate 4% among 100,000; B-score at 10 µM;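 active means single-dose well whose peak fluorescence ratio is a statistical outlier from its plate by either plate-standardised score or position-corrected B-score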
CYP2C19 inhib: blockers of cytochrome P450 2C19 activity – biochemical, luminescence, ADME assay, primary screen. P33261. CYP2C19 Supersomes, luciferin-H EGE luminescence, 30 min. inhibition, % at 5 µM. hit rate 21% among 96,000. AID 778, 2007;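 active means CYP2C19 inhibition above a set limit at 5 µM in the primary screen, cut at about 50% in these data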;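 further: plate controls were negative control wells for no effect and 2.5 mM tranylcypromine positive control for full effect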
Target sequence (P33261 whole entry, looked up): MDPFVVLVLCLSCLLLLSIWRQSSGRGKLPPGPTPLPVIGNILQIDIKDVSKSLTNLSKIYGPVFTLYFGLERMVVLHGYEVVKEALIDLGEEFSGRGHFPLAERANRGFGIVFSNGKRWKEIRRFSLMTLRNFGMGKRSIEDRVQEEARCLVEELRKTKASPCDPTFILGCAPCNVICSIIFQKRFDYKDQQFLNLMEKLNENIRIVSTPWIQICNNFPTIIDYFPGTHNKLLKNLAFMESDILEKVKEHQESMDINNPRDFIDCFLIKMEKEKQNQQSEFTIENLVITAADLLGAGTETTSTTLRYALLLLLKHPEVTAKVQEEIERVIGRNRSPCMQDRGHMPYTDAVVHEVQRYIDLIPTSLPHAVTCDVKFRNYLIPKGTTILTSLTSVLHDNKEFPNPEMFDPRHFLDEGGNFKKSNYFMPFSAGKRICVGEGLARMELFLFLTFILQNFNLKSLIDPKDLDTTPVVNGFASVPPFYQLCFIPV
CYP2C9 inhib: blockers of cytochrome P450 2C9 activity – biochemical, luminescence, ADME assay, primary screen; hit rate 20% among 96,000; inhibition, % at 5 µM; CYP2C9 Supersomes, luciferin-H conversion; AID 777, 2007;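 active means blocking of liver enzyme CYP2C9 beyond about 50% at 5 µM, limit read from the data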
CYP2C19 activ: human CYP2C19 activators, primary screen, biochemical, luminescence; 96,000 tested, under 10 active; recombinant CYP2C19, luciferin-H EGE luminescence; hits give high values; 0 = fully inhibited enzyme, 1 = untreated enzyme; activation factor at 5 µM; Cytochrome P450 2C19 (Homo sapiens), P33261;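 active means activation factor of at least 2 at 5 µM in the primary screen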;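 further: 0 = wells with 2.5 mM tranylcypromine and 1 = vehicle-only wells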
* hit, by the source's call; . = no result shown.

SMILES	CYP2C9 act	Cav32 inh	CYP2C19 inhib	CYP2C9 inhib	CYP2C19 activ
COC(=O)COc1ccc(S(=O)(=O)NCCC2=CCCCC2)cc1	0.3	-2	95*	69*	0
COc1cccc(N2CCN(CC(=O)Nc3nnc(-c4ccccc4)s3)CC2)c1	0.2	-5.2*	50*	78*	0.5
Cc1oc(-c2ccc(Cl)cc2)nc1CN1CCC(C(=O)N2CCN(Cc3ccccc3)CC2)CC1	0.8	.	7	20	0.9
COC(=O)c1cc(OC)c(OC)cc1NC(=S)N1CCC(C(N)=O)CC1	1.2	0.0028	-9	-19	1.1
CCCn1c(N)c(C(=O)CSc2nnc(Cc3ccccc3)o2)c(=O)n(C)c1=O	.	-7.8*	.	.	.
CCn1c(NCc2ccc3c(c2)OCO3)nc2ccccc21	0.8	-0.7	73*	21	0.3
COc1ccc(C(=O)CSc2nc3ccccc3n2CC(=O)c2ccccc2)cc1	0.2	-3.1	54*	76*	0.5
COC(=O)c1c(NC(=O)CSc2nnc(Cn3nnc4ccccc43)n2C)sc(C)c1C	0.7	-0.53	15	31	0.9
CCCCNS(=O)(=O)c1ccc(NC(=O)c2c(-c3ccccc3Cl)noc2C)cc1	0	-5.7*	83*	100*	0.2
COc1ccccc1N1CCN(C(=O)c2cc3c(=O)n(C)c4ccccc4c3n2C)CC1	0.4	1.5	89*	61*	0.1
CCC1(C(=O)OC)NC(c2ccccc2OC)C2C(=O)N(C)C(=O)C21 (configuration not stated)	1.2	0.33	-22	-23	1.2
Cc1cccc(-c2nc(CN3CCCC(C(=O)NC4CCCCC4)C3)c(C)o2)c1 (configuration not stated)	0.8	-5.1*	16	19	0.8
Cc1n[nH]c(C)c1CCOc1ccc(C(C)C)cc1	0.8	-5.4*	14	21	0.9
COc1ccc(OC)c(C2CC(=O)C(C)C(c3cc(OC)ccc3OC)N2)c1 (configuration not stated)	0.2	1.2	35	76*	0.6
CC(C)(C)c1cc(C(=O)N2CCN(c3ncccn3)CC2)ccn1	0.9	0.25	11	10	0.9
Cc1ccc(CSc2nnc(-c3ccc(S(=O)(=O)N4CCCC4)cc3)o2)cc1	0.8	0.12	4	21	1
O=C(COc1ccc(/C=N/NS(=O)(=O)c2ccccc2)cc1)Nc1ccc(F)cc1	0.4	-6*	17	65*	0.8
CC(C)C(=O)N1CCN(c2ccc(NC(=O)c3ccc(Br)o3)cc2)CC1	0.8	1.3	2	20	1
Cc1csc2ncc(C(=O)NCc3ccccn3)c(=O)n12	.	0.99	.	.	.
O=C(NCC1CCCO1)C1CCC(N2C(=O)c3ccccc3C2=O)CC1 (configuration not stated)	0.3	-0.54	56*	72*	0.4
Cc1ccc(S(=O)(=O)Nc2ccc(S(=O)(=O)NC(C)(C)C)cc2)cc1	0.1	-1.6	48	87*	0.5
CC(=O)Nc1ccc(S(=O)(=O)N(C)CC(=O)Nc2ccccc2N2CCOCC2)cc1	1.3	0.44	13	-34	0.9
Cn1nc(CC(=O)NCCN2C(=O)CSC2=O)c2ccccc2c1=O	1.2	-0.0044	70*	-15	0.3
COC(=O)CCC(=O)Nc1nc(-c2ccccc2)cs1	.	-0.34	.	.	.
Cc1nn(-c2ccccn2)c2c1C(c1ccccn1)C1=C(CCCC1=O)N2 (configuration not stated)	0.9	1.2	-8	5	1.1
SMILES	CYP2C9 act	Cav32 inh	CYP2C19 inhib	CYP2C9 inhib	CYP2C19 activ
O=C(CSc1nc2ccccc2c(=O)n1C1CC1)NCc1ccccc1	0.7	-0.98	39	30	0.6
O=C(NCc1cccc(C(F)(F)F)c1)C1CC(c2ccc(C(F)(F)F)cc2)=NO1 (configuration not stated)	.	-1.7	.	.	.
Fc1ccc(CNc2cnccn2)cc1	0.8	0.27	10	17	0.9
Cc1ccc(S(=O)(=O)c2nc(Nc3nccs3)sc2Cl)cc1	0.4	-0.3	68*	60*	0.3
CCC(C)(C)n1nnnc1C(c1ccc2ncccc2c1)N1CCCC(C)C1 (configuration not stated)	.	-2.1	.	.	.
O=C(NCCc1c[nH]c2ccccc12)C1CCC(Cn2c(=S)[nH]c3ccccc3c2=O)CC1 (configuration not stated)	0	-5	100*	98*	0
OC(CNCC(c1ccco1)N1CCCCC1)c1ccccc1 (configuration not stated)	1	.	18	0	0.8
CC(C(=O)NC1CCCC1)N(Cc1ccco1)C(=O)c1snc(C(=O)NC2CCCC2)c1N (configuration not stated)	0.6	-2.9	23	44	0.8
COc1ccc(OC)c(NC(=O)CC2C(=O)NCCN2C(=O)Nc2cccc(Cl)c2)c1 (configuration not stated)	0.3	-0.018	41	72*	0.6
CN(C)CC1CCCCC1C1(O)c2ccccc2CSc2sccc21 (configuration not stated)	.	-0.94	.	.	.
O=C(OCCN1C(=O)c2ccccc2C1=O)c1cccc(OC(F)F)c1	0.7	-0.33	90*	26	0.1
Cn1c(=O)c2c(nc(NCc3ccccc3)n2Cc2ccc(F)cc2)n(C)c1=O	.	-6.8*	.	.	.
Nc1cccc(-n2nncc2-c2ccc(Cl)cc2)c1	0.8	-0.033	77*	16	0.2
Cc1ccc(S(=O)(=O)N2CCN(C)CC2)c(C)c1N(C)S(=O)(=O)c1ccc(Cl)cc1	0.5	0.69	67*	47	0.3
Cn1nccc1C(=O)OCC(=O)Nc1nc(-c2ccccc2)cs1	0.7	-3.8*	38	25	0.6
CCOC(=O)c1cccc(NC(=O)C(NS(=O)(=O)c2ccc3c(c2)CCN3C(C)=O)C(C)C)c1 (configuration not stated)	0.3	0.49	19	68*	0.8
Cc1nn(-c2ccccc2)c(Cl)c1/C=N/Nc1ccc(S(=O)(=O)Nc2ccccc2C(=O)O)cc1[N+](=O)[O-]	0.3	.	5	69*	1
CCOC(=O)c1cccc(NC(=O)c2c(NCc3ccccc3)[nH]c(=O)[nH]c2=O)c1	.	-0.41	.	.	.
Cn1c(Cn2nnc(-c3ccccc3)n2)nnc1SCc1ccccc1Cl	0.4	-2.5	-10	64*	1.1
c1ccc2[nH]c(SCc3cscn3)nc2c1	0.8	0.62	91*	23	0.1
CCOC(=O)C(C)N1N=C(/C=C/c2ccc(OC)cc2)CCC1=O (configuration not stated)	0.7	0.26	19	32	0.8
Cc1ccc(S(=O)(=O)N2CCC(=O)N(CCOC(=O)NCc3ccccc3)CC2)cc1	.	0.14	.	.	.
Cc1nc2ccc(S(=O)(=O)NCC(=O)N3CCOCC3)cc2s1	1	0.041	9	3	0.9
Cc1nc2ccc(NC(=O)N3CCN(c4ccccn4)CC3)cc2s1	0.2	0.23	22	80*	0.8
CCC1=NN(C(=O)Cc2ccc(OC)cc2)C(O)(C(F)(F)F)C1 (configuration not stated)	0.9	-0.43	53*	10	0.5
COc1ccc(NCC(=O)Nc2ccccc2C#N)cc1Cl	0.4	0.68	95*	59*	0.1
COC(=O)c1ccc(CSc2ccc3nnc(-c4ccccn4)n3n2)o1	0.8	1.8	20	21	0.8
